In the library only some 3.1% were active in any assay of this set; here they are far more common.
VDR inh: inhibitors of human vitamin D receptor. P11473. VDR-SRC2-3 peptide fluorescence polarization, 2 h. Potency, µM, without a hit: max response, negative = inhibition, most hits filed as inhibitors. 0.93% of 400,000 active. AID 504847; note: potency is the fitted concentration of half-maximal effect; % is set by controls: 0 for no effect and ±100 for the full control effect
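VDR–SRC2-3 interaction, FP format. Cmpds 23 nl via pintool, brief spin, 2 h ambient incubation.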
PTAP TSG101 blk: blocks PTAP/TSG101 interaction to inhibit HIV-1 budding; Q99816; Fluorescence polarization, FITC-PTAP peptide / Tsg101 binding; Potency, µM (highest dose often 115 µM), for the others: top-dose activity change, negative = inhibition, actives largely listed as inhibitors; 340,000 tested, under 10 active; active = well fitted inhibition curve with a large enough effect in the main read-out, with a control signal flat, not every such curve was filed as active; inconclusive = small, poorly fitted or top-dose-only effect, or effect the other way, or a change in a side signal; inactive = no such curve, though single readings can be large or run the other way; note: potency is the fitted concentration of half-maximal effect; % of control where 0% means no effect
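Compounds were pin-transferred onto Tsg101 binding domain (10 uM final) in HEPES pH 7.5 buffer, then FITC-PTAP peptide was added at 50 nM final. After 20 min at RT, polarization reported peptide displacement across a qHTS concentration series.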
TSHR antagonist: blocks TSH signaling through the human TSH receptor; activity change, negative = inhibition, % at 11.5 µM; 0.2% of 330,000 active; P16473; TSHR-expressing cells, TSH-stimulated cAMP HTRF, 2 h; stronger effect = lower value;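 active = activity change below a set negative limit, meaning inhibition stronger than a set level, cut at about -70% in these data; inconclusive = activity change between two set negative limits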; note: % is set by controls: 0 for no effect and ±100 for the full control effect
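TSHR-expressing cells, 200/well, pre-treated with compound, then stimulated with EC80 TSH (4nM final) for 2 hours at 37 deg C. cAMP measured by competitive HTRF: anti-cAMP cryptate antibody in lysis buffer plus cAMP-d2, read after 30 minutes at room temperature.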
uPA generation: inhibitors of cell surface uPA generation. 0.31% of 330,000 active. Potency, µM (series often up to 38.3 µM), for the others: top-dose activity change, negative = inhibition, actives largely listed as inhibitors. cell surface uPA generation assay, qHTS; active = well fitted inhibition curve with a large enough effect; inconclusive = small, poorly fitted or top-dose-only effect; inactive = no such curve, though single readings can be large or run the other way; tested in mouse RAW 264.7 cells; note: potency is the fitted concentration of half-maximal effect; % is set by controls: 0 for no effect and ±100 for the full control effect; nearly all actives have a fitted effect of over 55% in size
PLK1 PBD block: blocks phosphopeptide binding to human PLK1 polo-box domain. P53350. 2.8% of 360,000 active. Potency, µM, inactives show max response, negative = inhibition, actives largely listed as inhibitors. Plk1 PBD binding of FITC phosphopeptide, fluorescence polarization; note: potency is the fitted concentration of half-maximal effect; series mostly up to about 57 µM; % is set by controls: 0 for no effect and ±100 for the full control effect; nearly all actives have a fitted effect of over 65% in size
Target sequence (P53350 whole entry, looked up, the tested form may be a part): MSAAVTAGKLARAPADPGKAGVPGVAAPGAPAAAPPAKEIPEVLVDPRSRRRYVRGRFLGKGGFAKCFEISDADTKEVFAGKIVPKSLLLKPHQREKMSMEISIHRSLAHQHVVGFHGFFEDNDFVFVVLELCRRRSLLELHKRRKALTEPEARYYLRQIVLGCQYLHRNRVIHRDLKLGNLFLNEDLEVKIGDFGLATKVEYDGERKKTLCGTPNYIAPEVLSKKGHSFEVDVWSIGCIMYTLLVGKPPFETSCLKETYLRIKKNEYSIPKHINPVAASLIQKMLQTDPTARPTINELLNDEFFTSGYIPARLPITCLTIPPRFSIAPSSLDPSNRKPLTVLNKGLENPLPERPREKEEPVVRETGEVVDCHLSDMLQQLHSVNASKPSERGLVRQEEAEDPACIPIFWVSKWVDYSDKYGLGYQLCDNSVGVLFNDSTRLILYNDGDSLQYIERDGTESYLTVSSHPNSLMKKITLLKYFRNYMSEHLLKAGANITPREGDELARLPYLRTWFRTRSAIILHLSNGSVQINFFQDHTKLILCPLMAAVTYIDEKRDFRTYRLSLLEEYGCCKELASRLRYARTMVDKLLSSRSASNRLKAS
* = called active by the depositor; u = inconclusive; x = not tested or not shown; ! = a repeat was not active. Unless noted, calls come from the whole dose curve; as a rule, active = well fitted curve in the direction sought with a large enough effect; inconclusive = small, poorly fitted or top-dose-only effect, or another doubt; inactive = no such curve, though single readings can be large; an effect the other way counts as inactive or inconclusive.

SMILES | VDR inh | PTAP TSG101 blk | TSHR antagonist | uPA generation | PLK1 PBD block
Cc1cc(N2C(=O)C(O)=C(C(=O)c3ccc(C)o3)C2c2cccc(Cl)c2)no1 (centres undefined) | x | x | x | x | -13%
Cc1cccc(-n2ncc(C(=O)N3CCN(C4CCCCC4)CC3)c2C2CCN(C(=O)OC(C)(C)C)CC2)c1 | 6% | x | x | x | x
COC(=O)c1sccc1NC(=O)CN(C)NS(=O)(=O)c1ccc(Cl)cc1 | -4% | -2% | 20 | -4% | -22%
Brc1ccc(CSc2ncn[nH]2)cc1 | 5% | -1% | -4 | -3% | -6%
Cc1nnc(NC(=O)CCS(=O)(=O)Cc2ccccc2)s1 | 13% | 0% | 12 | 0% | u
COc1ccc(F)cc1S(=O)(=O)N1CCCC(C)C1 (centres undefined) | -7% | -4% | -2 | -3% | -10%
NC(=O)N/N=C/c1c(F)c(F)c(F)c(F)c1F | 25µM* | -4% | -3 | 1% | 21µM*
CC1CCN(C(=O)CSc2nc3c([nH]c4ccccc43)c(=O)n2-c2ccccc2)CC1 | 12% | x | x | x | x
COc1ccc(/C=C/C(=O)c2cc(F)ccc2OC(=O)c2ccccc2)cc1OC | 40µM* | -3% | x | -14% | 1%
O=C(CCN1CCC(c2ccccc2)C1)c1ccc2c(c1)OCCO2 (centres undefined) | 14µM* | -1% | -23 | -30% | 6µM*
COc1ccc(NC(=O)Cn2cnc3ccc(S(=O)(=O)N4CCC(C)CC4)cc3c2=O)c(OC)c1 | 4% | x | x | x | x
Cc1ccc(C(=O)Nc2nc(-c3cccnc3)cs2)o1 | -10% | 0% | -13 | 6% | u
CC1=NN(c2ccc(Cl)cc2)C(=O)C1C(c1cccc(O)c1)c1c(C)[nH]n(-c2ccc(Cl)cc2)c1=O (centres undefined) | 79µM* | -3% | -7 | -4% | 5.3µM*
CCC1CC2(C)NC(=O)c3c(sc4c3CC(C)(C)OC4)N2C1=O (centres undefined) | u | -6% | -10 | 1% | 12µM*
Nc1ccc(O)c(C(=O)O)c1 | 45µM*! | x | x | x | x
CN(C)c1ccc(C=c2c3cc([N+](=O)[O-])ccc3n3c2cc(-c2ccccc2)[n+]3C)cc1 | u | -2% | x | -6% | 2.7µM*
COc1ccc(C)cc1NC(=O)c1ccc2nc(Cc3ccccc3)oc2c1 | 7% | x | x | x | x
CCC(Oc1ccccc1)C(=O)Nc1nnc(S(=O)(=O)N(CC)CC)s1 (centres undefined) | 10% | x | x | x | x
[O-][n+]1ccccc1SSc1cccc[n+]1[O-] | 5.6µM* | x | x | x | x
Cc1ccccc1C(=O)NCc1ccc2c(c1)CCN2C(=O)c1ccccc1 | -2% | x | x | x | x
CCOC(=O)C1CCN(c2nc(N)c3c(N)nc(SCC(=O)O)cc3c2C#N)CC1 | u | -7% | -9 | 5% | 11µM*
Fc1ccccc1NC(=S)NCCc1ccccc1 | -22% | -3% | -6 | -2% | 3µM*
Cc1cc(C)c(C(=O)c2ccccc2)c(C)c1 | -23% | 2% | x | 1% | -10%
O=C(NCc1ccco1)c1ccc(C(=O)NCc2ccco2)s1 | -23% | -3% | -11 | 4% | 11µM*
COc1ccccc1C1C2C(=O)N(c3ccccc3)C(=O)C2ON1c1ccccc1 (centres undefined) | 8% | -5% | -7 | 2% | -9%
SMILES | VDR inh | PTAP TSG101 blk | TSHR antagonist | uPA generation | PLK1 PBD block
CC(C)c1ccc(NC(=O)Nc2nnc([C@H]3C[C@H](O)[C@@H](CO)O3)s2)cc1 | x | x | x | x | 2%
COc1ccc(C2Nc3ccccc3C(=O)N2Cc2ccco2)cc1COc1c(C)cccc1C (centres undefined) | 14µM* | x | x | x | x
O=C(CN1C(=O)C(=O)N(Cc2ccco2)C1=O)c1c[nH]c2ccccc12 | -20% | -16% | 5 | -24% | 27µM*
O=c1c2ccccc2sn1-c1ccccc1 | 4µM* | -5% | -17 | -6% | 1.1µM*
O=C(CSc1nc2ccccc2s1)NCc1ccc2c(c1)OCO2 | -8% | -3% | 2 | -6% | u
COc1ccc(/C=N/n2cnn(Cc3ccccc3Cl)c2=S)cc1 | u | 0% | -13 | 0% | 27µM*
COC(=O)c1cc(Cc2ccc(N)c(C(=O)OC)c2)ccc1N | 6% | -8% | -7 | -6% | -4%
CN(C)c1nc(=S)nc(NCc2ccccc2)[nH]1 | 4% | 1% | -85* | -3% | -17%
C/C=C/Cn1c(SCc2ccccc2)nc2c1c(=O)[nH]c(=O)n2C | u | -3% | -11 | -10% | 24µM*
Cc1ccc(Cl)cc1NC(=O)C1CCC(CNS(=O)(=O)c2cccc3nsnc23)CC1 (centres undefined) | -9% | x | x | x | x
CC(=O)N1c2ccccc2C(=O)C1N1CCN(c2cc(Cl)ccc2C)CC1 (centres undefined) | 17% | x | x | x | x
CC(C)CC(=O)Nc1nnc(CCc2ccccc2)s1 | -7% | -2% | -4 | 7% | 4%
CCC1CCc2c(sc(NC(=O)c3ccco3)c2C(N)=O)C1 (centres undefined) | 3% | 0% | -16 | -1% | -21%
CCC(=O)[C@@]1(C)[C@H](C)C[C@H]2[C@@H]3CCC4=CC(=O)C=C[C@]4(C)[C@H]3[C@@H](O)C[C@@]21C | -12% | 0% | 1 | -18% | 2%
O=C(c1ccco1)n1nc(-c2ccccc2)nc1NCc1ccco1 | u | -2% | -7 | -4% | 30µM*
S=C1Nc2ccccc2Sc2ccc(Cl)cc21 | -13% | -1% | -4 | 0% | 24µM*
CN(Cc1nccs1)C(=O)CC1C(=O)NCCN1Cc1ccc(-c2ccccc2)cc1 (centres undefined) | -15% | -4% | 1 | 2% | 27µM*
COc1ccc(CN(Cc2ccccc2)C(=O)c2ccncc2)cc1COc1ccc(NC(C)=O)cc1 | -17% | x | x | x | x
O=C1CCCC1C(O)c1ccc2ccccc2c1 (centres undefined) | 2% | x | x | x | x
CCCCN1C(=O)/C(=c2\sc3nc(=O)c(-c4ccccc4)nn3c2=O)c2ccccc21 | u | -4% | -10 | -5% | 27µM*
O=C(Cn1nc(Cl)nc1Cl)c1ccc2c(c1)OCCO2 | 1% | -4% | -10 | -3% | 12µM*
CCOc1ccccc1N1CCN(CC(=O)Nc2ccccc2C(=O)NC2CC2)CC1 | -11% | 5% | 1 | 7% | -2%
Cc1cccc(C)c1NC(=O)CCCCCNS(=O)(=O)c1ccccc1 | -6% | -1% | 2 | 3% | 24µM*
C[C@H](NC(=O)[C@H](Cc1ccccc1)n1c(=O)[nH]c2ccccc2c1=O)C(=O)N1CCC(C(=O)O)CC1 | u | -1% | -5 | 4.5µM* | -2%
C=C1c2nc3ccccc3n2C=C(c2ccc(C)cc2)N1c1ccccc1 | -7% | -1% | x | -9% | -11%
O=C(O)c1cc(N2N=C(C(F)(F)F)/C(=C/C=C/c3ccco3)C2=O)ccc1Cl | u | -1% | 50 | -5% | 0.53µM*
Fc1ccc(C2=NNC(=NCc3ccccc3)SC2)cc1F | -7% | -1% | 9 | -1% | 27µM*
CC1CCCCC1NC(=O)c1cc2ccccc2o1 (centres undefined) | -18% | 0% | -10 | 0% | 30µM*
COc1ccc2c(c1O)C(=O)c1ccccc1C2=O | x | x | -4 | x | x
